Compound activity deposited in PubChem by National Center for Advancing Translational Sciences (NCATS).
Tau fibril ThT: tau fibrillization inhibition (ThT binding). P10636. recombinant tau K18 P301L, heparin-induced fibrillization, ThT fluorescence. Potency, µM (series often up to 57.4 µM), without a hit: at the highest dose activity, negative = inhibition, most hits filed as inhibitors. 270,000 compounds, 2.1% hits. AID 1460; note: nearly all actives have a fitted effect of over 55% in size
Target sequence (P10636 561-689 P618L limits assumed): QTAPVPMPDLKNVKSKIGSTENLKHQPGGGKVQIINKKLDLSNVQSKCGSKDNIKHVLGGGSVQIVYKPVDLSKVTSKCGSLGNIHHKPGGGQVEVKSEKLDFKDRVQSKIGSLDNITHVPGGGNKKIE
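In this qHTS, human K18 P301L tau is incubated with compound and heparin for 6 hr at 37 C, and Thioflavin T fluorescence then reports fibril load.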
ALDH1A1 inh: ALDH1A1 (human) enzyme inhibition | P00352 | Purified ALDH1A1, NADH fluorescence, propionaldehyde substrate | Potency, µM (highest dose often 75.3 µM), for the others: at the top dose activity, negative = inhibition, most hits filed as inhibitors | 220,000 compounds, 7.3% hits | AID 1030; active = well fitted inhibition curve with a large enough effect, not every such curve was filed as active; inconclusive = small, poorly fitted or top-dose-only effect, or another doubt; inactive = no such curve, though single readings can be large or run the other way;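 note: plate controls were no enzyme wells and a reference inhibitor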
HPGD inh: inhibitors of human 15-hydroxyprostaglandin dehydrogenase (HPGD); P15428; Potency, µM, inactives show at the top dose activity change, negative = inhibition, hits mostly inhibitors; 150,000 compounds, 4.3% hits; purified HPGD, NADH fluorescence kinetic, PGE2 substrate; AID 894; active = well fitted inhibition curve with a large enough effect, not every such curve was filed as active; inconclusive = small, poorly fitted or top-dose-only effect, or another doubt; inactive = no such curve, though single readings can be large or run the other way
Target sequence (P15428 whole entry, looked up): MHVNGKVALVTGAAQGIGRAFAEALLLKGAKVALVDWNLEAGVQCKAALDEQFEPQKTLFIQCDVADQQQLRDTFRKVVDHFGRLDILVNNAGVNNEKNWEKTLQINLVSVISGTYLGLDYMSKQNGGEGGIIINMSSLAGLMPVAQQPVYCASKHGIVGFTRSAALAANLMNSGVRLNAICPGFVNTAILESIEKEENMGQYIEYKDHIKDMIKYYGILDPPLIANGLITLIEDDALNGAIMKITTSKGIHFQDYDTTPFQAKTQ
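NADH formation kinetics: reaction with 30 uM PGE2 and 1 mM NAD+ (final), 20 nM enzyme, Tris-HCl pH 8 with Tween 20, after 15 min compound preincubation at room temperature. Fluorescence change, last versus first of five reads.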
Tau fibril FP: tau fibrillization inhibition (FP); Potency, µM (series often up to 57.7 µM), for inactives: at the top dose activity, negative = inhibition, most hits filed as inhibitors; 280,000 compounds, 0.39% hits; AID 1468; K18 P301L tau heparin fibrillization, Alexa594 FP, 6 h; note: nearly all actives have a fitted effect of over 55% in size
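K18 P301L tau (15 uM unlabeled/0.24 uM Alexa 594-labeled, final) + compound + heparin 20 uM final; 100 mM NaOAc pH 7; 6 hr 37 C; ThT 30 uM final added, 1 hr RT; FP ex 555/em 632 nm.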
JMJD2E inh: JMJD2E (human) inhibition; B2RXH2; JMJD2E catalytic domain, FDH-coupled NADH fluorescence (FDH is formaldehyde dehydrogenase); Potency, µM (titrated, usually from 57.1 µM), inactives show at the highest dose activity change, negative = inhibition, usual class: inhibitors; 230,000 compounds, 1.6% hits; active = well fitted inhibition curve with a large enough effect, not every such curve was filed as active; inconclusive = small, poorly fitted or top-dose-only effect, or another doubt; inactive = no such curve, though single readings can be large or run the other way;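 note: 0% = wells with enzyme and -100% = buffer wells without enzyme; nearly all actives have a fitted effect of over 50% in size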
Tau fluor cs: counter-screen for tau fibril formation inhibitors; tau K18 P301L Alexa594 fluorescence, heparin fibrillization; Potency, µM (top dose mostly 57.7 µM), inactives show at the top dose activity change, negative = decrease; 280,000 compounds, 0.93% hits; AID 1463; note: nearly all actives have a fitted effect of over 55% in size
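Human tau K18 P301L (15 uM unlabeled, 0.24 uM Alexa 594-labeled) in 100 mM sodium acetate pH 7 with 20 uM heparin, 6 hr at 37 C. ThT 30 uM added, 1 hr ambient; Alexa 594 FP and total fluorescence read at 555/632 nm.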
An asterisk follows results filed as active; u = inconclusive; x = not tested or not shown; [ ] = another dose, or the depositor's remark. Sampled rows, rich in hits. Any-hit rate of the full collection: about 9.9%. Unless noted, calls come from the whole dose curve; as a rule, active = well fitted curve in the direction sought with a large enough effect; inconclusive = small, poorly fitted or top-dose-only effect, or another doubt; inactive = no such curve, though single readings can be large; an effect the other way counts as inactive or inconclusive. Unless noted, % is set by controls: 0 for no effect and ±100 for the full control effect; potency is the fitted concentration of half-maximal effect.

SMILES | Tau fibril ThT | ALDH1A1 inh | HPGD inh | Tau fibril FP | JMJD2E inh | Tau fluor cs
COC(=O)c1sc(N)c(C(=O)OC)c1COC(=O)C1CC(=O)N(Cc2ccco2)C1 (centres undefined) | u | u | u | -2.9% | -16.4% | -15.7%
COc1ccc(CC(=O)NCCC2=CCCCC2)cc1 | -0.7% | 23.8µM* | x | 3.0% | 4.6% | 4.9%
N#CCCN1CCN(C(=S)c2ccc(-c3cccc(Cl)c3)o2)CC1 | u | 11.2µM* | 28.2µM* | 2.3% | -15.6% | -28.2%
Cc1cc(NC(=O)/C=C/C(=O)N(CC(=O)NC2CCCC2)c2cccc3ccccc23)no1 | u | 2µM* | x | -0.7% | -7.8% | -18.9%
Cc1ccc(N(Cc2ccco2)C(=O)c2cccc(S(=O)(=O)N(C)C)c2)cc1 | -8.1% | 25.1µM* | 3.2% | 1.4% | -3.8% | -4.6%
C=CCN1C(=O)/C(=C/c2ccc(O)cc2)S/C1=N/c1nccs1 | u | 3.16µM* | -7.6% | u | -4.1% | 3.55µM*[quencher]
N#Cc1cccc(CS(=O)(=O)c2nc3ccccc3s2)c1 | u | 14.1µM* | -5.9% | u | 3.3% | -7.4%
O=C(Nc1cccc(C(F)(F)F)c1)c1cccnc1 | -0.2% | 3.4% | -7.0% | -3.1% | -3.3% | -5.4%
COc1ccc(NC(=O)C(c2cc3c(cc2[N+](=O)[O-])OCO3)N2CCN(C=O)CC2)cc1 (centres undefined) | u | u | -20.1% | -8.8% | u | -20.4%
CC12CCC(C(=O)Nc3ccncc3)(CC1O)C2(C)C (centres undefined) | x | x | x | -5.2% | -1.6% | -7.1%
C/C(=N\Nc1ccccc1)c1c(O)cc(C)oc1=O | u | 14.1µM* | x | -8.7% | -23.3% | -14.7%
O=c1[nH]c(SCc2ccc(Br)cc2)nc2c1CCCC2 | 3.9% | x | x | -12.1% | x | -5.8%
O=C(COC(=O)c1cncc(Br)c1)NC1CCCCCC1 | -11.3% | u | x | 3.4% | 6.3% | 0.7%
CN(C)c1ccc(N=Nc2ccccc2C(=O)OCC(=O)NCC2CCCCC2)cc1 | 1.78µM* | -12.4% | -18.0% | u | -3.0% | 14.3%
COc1ccc(/C=C/N(CCc2ccc(OC)c(OC)c2)C(C)=O)cc1 | -17.6%[11.5 µM] | u | x | 3.5%[11.6 µM] | x | -19.0%[11.6 µM]
O=C(c1ccc(Cl)cc1)c1oc2ccccc2c1CS(=O)c1ccc(Cl)cc1 (centres undefined) | -10.2% | 3.98µM* | -17.5% | -10.6% | -25.7% | 1.8%
C=CCn1c(O)c(N=NC(=S)Nc2ccccc2C)c2cc(S(=O)(=O)N3CCOCC3)ccc21 | -16.9% | 10µM* | -24.7% | 4.5% | -1.1% | u
CCN(CC)c1ccc(/C=C2/C(=O)N(c3ccc([N+](=O)[O-])cc3)N=C2N2CCOCC2)cc1 | u | 4.47µM* | -16.8% | 3.8% | 7.5% | -20.9%
CCOC(=O)C1CCN(c2nc3ccccc3nc2C(C#N)C(=O)NCCc2ccccc2)CC1 (centres undefined) | u | u | 17.8µM* | 13.0% | -25.6% | u
COCCc1nn2c(=O)cc(COC(=O)c3ccccc3C)nc2s1 | u | x | x | -0.1% | x | -6.4%
CN(C)/C=C/c1c([N+](=O)[O-])c2ccc(O)cc2n1-c1ccccc1 | 12.6µM* | -15.4% | x | u | u | 15.8µM*[quencher]
CO/N=C(/CNC(=O)c1ccc(F)cc1)c1ccc(Cl)cc1 | -11.5% | 10.7% | -4.7% | 3.6% | 0.7% | -10.2%
O=C(NNC(=S)Nc1ccccc1)Nc1ccccc1 | -11.7% | 14.1µM* | x | -9.4% | u | -6.7%
COC(=O)CCC(=O)CN | -14.7% | 1.6% | -7.8% | 11.7% | 28.2µM* | -10.9%
CC(=O)CSc1nsc(SCC(C)=O)c1C#N | 15.8µM* | 28.2µM* | u | u | -9.6% | -28.5%
Cc1cc2c(cc1S(=O)(=O)N(C)CC(=O)Nc1cccc(C#N)c1)OCC(=O)N2 | 11.0% | x | x | -5.4% | x | -3.2%
O=C(c1ccc([N+](=O)[O-])cc1)N1CCN(Cc2ccccc2[N+](=O)[O-])CC1 | -10.7% | 10µM* | x | -0.6% | 1.0% | -6.9%
